CRFBP-R2 block = antagonists of CRF-BP/CRF-R2 complex, primary screen, cell-based, HEK293, calcium dye fluorescence, uHTS. CRF-induced calcium fluorescence. inhibition, % at 11.8 µM. 350,000 compounds, 0.59% hits;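 active = inhibition of the ligand-induced calcium signal above about 50% at the single tested concentration, limit read from the data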
cardiac RTF act = cardiac RTF calcium sensitivity activators, primary screen, biochemical, IANBD-TnC fluorescence, EC20 calcium | 340,000 compounds, 0.24% hits | IANBD-labeled TnC RTF fluorescence at EC20 calcium; 0% EC20 calcium, 100% full calcium | activation, % at 7.2 µM | AID 493008, 2010;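 active = activation above the mean over all tested compounds plus 3 SD, cut at about 30% in these data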;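 note: rise in fluorescence read as greater calcium sensitivity of cardiac thin filaments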
CRFR2-BP ag = agonists of CRF-BP/CRF-R2 complex, primary screen, cell-based, HEK293, calcium dye fluorescence, uHTS; AID 588473, 2011; CRF-binding protein / CRF receptor 2 complex (human); 350,000 compounds, 0.46% hits; activation, % at 13.2 µM; calcium dye fluorescence (FLIPR); percent of saturating CRF peptide response;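 active = activation of at least 50%, plus an integration ratio under a set limit after plate pattern correction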
Cardiac RTF inh = cardiac RTF calcium sensitivity inhibitors, primary screen, biochemical, IANBD-TnC fluorescence, EC70 calcium. AID 493244, 2011. 340,000 compounds, 0.12% hits. inhibition, % at 7.15 µM. IANBD-labeled cardiac RTF, Ca2+ fluorescence. Troponin I, cardiac muscle (Homo sapiens) + Troponin T, cardiac muscle (Homo sapiens) + …;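 active = inhibition above the mean inhibition of all tested compounds plus 3 SD, cut at about 17% in these data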;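 note: assay run at fixed EC70 calcium of 1.6 mM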
Myeloid diff MLP = induction of myeloid progenitor differentiation, primary screen, cell-based, flow cytometry, MLPCN library; ER-HoxA9 myeloid progenitors, lysozyme-GFP differentiation; 360,000 compounds, 1% hits; calls only at 10 µM;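 active = normalized GFP-positive differentiation at or above the plate's own cutoff, the solvent-only control mean plus 3 SD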;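 note: cells exposed to compound for four days before flow analysis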
Large screens that a line does not name were inactive. Compounds with a hit are over-represented: about 2.2% of the library has one in this group of screens.

COC(=O)CSc1nc(C)cc(C(F)(F)F)c1C#N	none
O=C(COc1ccc(F)cc1Cl)N(Cc1nnc(-c2ccccc2Cl)o1)C1CC1	Myeloid diff MLP inconclusive
CC(=O)Nc1cc(C(=O)OC(C(=O)c2ccccc2)c2ccccc2)ccc1C (stereo not drawn)	none
CCNc1ccc(Br)cc(C(=O)/C=C/c2c(Cl)cccc2Cl)c1=O	Myeloid diff MLP active
CCCCc1cc(=O)oc2cc(OCC(=O)NC3CCN(Cc4ccccc4)CC3)ccc12	Myeloid diff MLP active
c1ccc(C[C@H]2CN=C(Nc3ccccc3)N2CC2CCCCC2)cc1	Myeloid diff MLP active
O=C(O)c1cccc2cccc(-c3c4ccc(=O)c(O)c-4oc4c(O)c(O)ccc34)c12	CRFBP-R2 block 51, Cardiac RTF inh 79
Cc1ccc(C(=O)NCC(=O)Nc2ncccc2C)s1	none
COc1ccc(N2C(=O)/C(=C/c3ccc([N+](=O)[O-])cc3)C=C2c2ccccc2)cc1	Myeloid diff MLP active
Cc1cccc(/C=C/c2onc(C)c2S(=O)(=O)N2CCC(C(=O)NC(C)(C)C)CC2)c1	none
CC(C)Cn1cc(C(=O)N2CCOCC2)c2c3ccccc3n(C)c2c1=O	none
O=C(NNC(=S)NC(=O)c1cccc([N+](=O)[O-])c1)c1ccc(Br)cc1	CRFR2-BP ag 122 (no result: Myeloid diff MLP)
CCc1nnc(NC(=O)CCC(=O)NC2CCCCCC2)s1	none
Fc1ccc(COc2cccc(CNCc3ccncc3)c2)cc1	Myeloid diff MLP active
Cc1ccc(NC(=O)COC(=O)CCC(=O)c2cccs2)c(Br)c1	CRFBP-R2 block 59.1
COc1ccc(N2CCN(C(=O)CN(C)S(=O)(=O)c3cc(C)ccc3OC)CC2)cc1	none
CCOc1ccc(NC(=O)CCCN2C(=O)C(c3ccccc3)Oc3cccnc32)cc1 (stereo not drawn)	CRFBP-R2 block 57
COc1ccc(N2CCN(CCCNC(=O)C(=O)c3c(C)[nH]c4ccccc34)CC2)cc1	CRFBP-R2 block 62
COC(=O)NNC(=O)c1ccc(Cl)cc1Cl	none
COc1ccccc1CNC(=O)COC(=O)c1cc(=O)c2ccccc2o1	none
CN(CCC(=O)Nc1ccc(Cl)cc1)Cc1ccccc1	none (no result: Myeloid diff MLP)
Cc1ccc(C(=O)NCC(=O)Nc2ccc(S(=O)(=O)Nc3cc(C)nc(C)n3)cc2)cc1	none
CCc1ccc(Nc2nnc(SC(C)C(=O)NC3CC3)s2)cc1 (stereo not drawn)	CRFBP-R2 block 79
N#Cc1c(C(F)(F)F)cc(-c2ccc(F)cc2)nc1SCC(=O)O	none
Cc1ccc(S(=O)(=O)NNC(=S)Nc2cccc(F)c2)cc1	CRFBP-R2 block 92.6
CC(=O)c1cccc(NC(=O)C(C)OC(=O)c2ccc3ncsc3c2)c1 (stereo not drawn)	Myeloid diff MLP active
COc1ccc(OCC(=O)Nc2c3c(nn2-c2ccc(OC)cc2)CS(=O)(=O)C3)cc1	none
Cc1ccccc1NC(=O)COC(=O)CCc1c[nH]c2ccccc12	none
CCn1c(SCc2ccc(C#N)cc2)nnc1-c1ccc(S(=O)(=O)N2CCCCC2)cc1	none
CCCn1cc(S(=O)(=O)c2ccc(F)cc2)c(=O)c2cc(OCC)ccc21	Myeloid diff MLP active
Cc1ccc(NC(=O)C2CCCN2C(=O)c2cccs2)cc1C (stereo not drawn)	CRFBP-R2 block 54.5
COc1ccccc1N1CCN(C(=O)CSc2nc(C)c(C)c(=O)[nH]2)CC1	none
CN(C(=O)c1cccc(NC(=O)Cc2ccc(NC(=O)C3CCN(C(=O)C4CCCC4)CC3)cc2)c1)C1CCCCC1	none
CC1CCCCC1NC(=O)CCCCCn1c(=S)[nH]c2ccsc2c1=O (stereo not drawn)	CRFBP-R2 block 93
COc1ccc(-c2n[nH]c(=S)n2-c2ccc(C)cc2C)cc1	none
CC1CC(=O)C2=C(C1)Nc1ccccc1N(C(=O)COc1ccccc1)C2c1ccco1 (stereo not drawn)	Myeloid diff MLP active
Cc1ccc(S(=O)(=O)N2CCC(=O)N(C(COCc3ccc(C(F)(F)F)cc3)Cc3ccccc3)CC2)cc1 (stereo not drawn)	CRFR2-BP ag 62
CC(Sc1n[nH]c(N)n1)C(=O)NC1CCCCC1C (stereo not drawn)	none
Cc1c(-c2ccc(OCc3ccccc3)cc2)nc2ccccc2c1C(=O)O	Myeloid diff MLP active
CC1=CC2=NC(=O)/C(=C/c3coc4ccc(Cl)cc4c3=O)C(=N)N2O1	cardiac RTF act 58, CRFR2-BP ag 106
COc1ccc2c(CC(=O)N3CCN(S(=O)(=O)c4ccc(F)cc4)CC3)coc2c1	Myeloid diff MLP active
Cc1cccc(Nc2nnc(SCC(=O)N(C)C3CCS(=O)(=O)C3)s2)c1C (stereo not drawn)	none
CC(=O)N1N=C(c2ccc(Cl)cc2)CC1c1ccc([N+](=O)[O-])cc1 (stereo not drawn)	none
Cc1ccc(N2NC(=O)/C(=C/c3ccc(-c4ccc(Cl)c(C(=O)O)c4)o3)C2=O)cc1	none
CC(OC(=O)c1ccccc1C(=O)N(C)c1ccccc1)C(=O)Nc1ccc(C(N)=O)cc1 (stereo not drawn)	none
Cc1ccc(S(=O)(=O)N(C)C)cc1NC(=S)N1CCN(Cc2ccc3c(c2)OCO3)CC1	Myeloid diff MLP active
COC1=C(Nc2ccc(O)cc2)C(=O)c2ccccc2C1=O	Myeloid diff MLP active
O=C(CNC(=O)C1CCCCC1)Nc1ccc(F)c(Cl)c1	CRFBP-R2 block 65
CC1=C(C(=O)Nc2cccc(C(=O)NC3CCCC(C)C3C)c2)SCCO1 (stereo not drawn)	Myeloid diff MLP active
CN1CC=C2C(C#N)=C(N)C(C#N)(C#N)[C@H](c3ccoc3)[C@H]2C1	cardiac RTF act 50
Cc1ccc(NC(=O)CCc2c(C)nc3ncnn3c2C)cc1	none
CCOc1ccc(/C=C(\C#N)C(=O)Nc2cccnc2)cc1	none
O=C(Nc1ccc(N2CCN(C(=O)c3cccs3)CC2)cc1)c1ccccc1F	Myeloid diff MLP active
O=C(C1=C[C@H](c2ccc(Br)cc2)C[C@H](OCCCCO)O1)N1CCOCC1	none
C#CCN(C(=O)C1CCC(=O)N(CCc2cccc(F)c2)C1)C1CCCCC1 (stereo not drawn)	none (no result: cardiac RTF act, Cardiac RTF inh)
O=C1C(Cl)=C(Nc2ccc(O)cc2)C(=O)c2ccccc21	CRFBP-R2 block 86.5, Myeloid diff MLP inconclusive
O=C(CC1CCCCC1)c1c(O)c2ccccc2oc1=O	CRFR2-BP ag 69.7
